From PubChem BioAssay AID1159580 (chemical genetic matrix, 2015)
Values joined by “and” are separate entries in the source; they are usually repeats but may differ in a detail not shown here. Identical values can stand only once. Out of some 5,500 compounds screened, about 2,000 (36%) were called active. Inconclusive results (about 18%) are left out. No stated cut-off is given here; in the data, active means normalized growth mostly below about 0.91 (no sharp cut-off); inconclusive means no clear call, values can overlap the other calls; inactive means mostly above about 0.92. This is one part of the list.

Experiment: chemical genetic growth profiling, strain panel (AID 1159580);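 further: tested at 20 µM; growth read once vehicle control cultures reached saturation at 30 °C; 1 = growth at the plate median or of vehicle wells; lower values mean less growth of the strain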
Settings: S. cerevisiae deletion strains, growth OD

Measured: normalized growth

CC1CCCC(C)N1NC(=O)c1ccc(Cl)c(S(N)(=O)=O)c1 (stereo unspecified)
inactive: locus YAL013W, strain DEP1, hits give low values 1 | locus YAL021C, strain ccr4, hits give low values 1 | locus YAL026C, strain drs2, hits give low values 1.03 | locus YAL030W, strain snc1, hits give low values 0.989 | locus YBL061C, strain skt5, hits give low values 1.02 | locus YBR009C, strain hhf1, hits give low values 1.02 | locus YBR021W, strain FUR4, hits give low values 1.09 | locus YBR023C, strain chs3, hits give low values 1.01 | locus YBR171W, strain sec66, hits give low values 1.03 | locus YBR229C, strain ROT2, hits give low values 0.996 | locus YBR231C, strain swc5, hits give low values 1.05 | locus YBR279W, strain paf1, hits give low values 1 | locus YCL011C, strain gbp2, hits give low values 0.932 | locus YCL016C, strain dcc1, hits give low values 1.02 | locus YCL029C, strain bik1, hits give low values 0.974 | locus YCL069W, strain vba3, hits give low values 1 | locus YCR088W, strain abp1, hits give low values 1.01 | locus YDL005C, strain med2, hits give low values 1.01 | locus YDL035C, strain GPR1, hits give low values 1.01 | locus YDL040C, strain nat1, hits give low values 1.01 | locus YDL074C, strain BRE1, hits give low values 0.991 | locus YDL101C, strain DUN1, hits give low values 0.983 | locus YDL134C, strain PPH21, hits give low values 1 | locus YDL185W, strain tfp1, hits give low values 0.964 | locus YDL192W, strain arf1, hits give low values 0.988 | locus YDR001C, strain nth1, hits give low values 1.01 | locus YDR069C, strain doa4, hits give low values 1.01 | locus YDR101C, strain arx1, hits give low values 0.99 | locus YDR137W, strain rgp1, hits give low values 1.01 | locus YDR150W, strain NUM1, hits give low values 0.992 | locus YDR159W, strain sac3, hits give low values 1.02 | locus YDR162C, strain NBP2, hits give low values 0.997 | locus YDR195W, strain ref2 1 | locus YDR297W, strain sur2, hits give low values 1.01 | locus YDR318W, strain mcm21, hits give low values 1 | locus YDR334W, strain swr1, hits give low values 1.02 | locus YDR335W, strain msn5, hits give low values 1.02 | locus YDR388W, hits give low values 0.998 | locus YDR392W, strain spt3, hits give low values 1.03 | locus YDR502C, strain sam2, hits give low values 0.993 | locus YEL003W, strain gim4, hits give low values 1.02 | locus YEL037C, strain rad23, hits give low values 1.02 | locus YEL061C, strain CIN8 (second series), hits give low values 1.01 | locus YEL061C, strain CIN8, hits give low values 1 | locus YER015W, strain faa2, hits give low values 1.02 | locus YER016W, strain bim1, hits give low values 1.02 | locus YER110C, hits give low values 0.983 | locus YER111C, strain swi4, hits give low values 1.01 | locus YER155C, strain BEM2 (second series), hits give low values 1.04 | locus YER155C, strain BEM2, hits give low values 1 | locus YER167W, strain BCK2, hits give low values 0.997 | locus YFR010W, strain ubp6, hits give low values 1.03 | locus YGL078C, strain dbp3, hits give low values 0.997 | locus YGL086W, strain mad1, hits give low values 1 | locus YGL167C, strain pmr1, hits give low values 1.01 | locus YGL173C, strain kem1, hits give low values 1.03 | locus YGL227W, strain vid30, hits give low values 1.02 | locus YGL240W, strain doc1, hits give low values 1.01 | locus YGL248W, strain PDE1, hits give low values 1 | locus YGL253W, strain hxk2, hits give low values 1.02 | locus YGR078C, strain PAC10, hits give low values 0.983 | locus YGR135W, strain pre9, hits give low values 0.993 | locus YGR229C, strain SMI1, hits give low values 0.991 | locus YGR252W, strain gcn5, hits give low values 1.2 | locus YHR013C, strain ard1, hits give low values 1.01 | locus YHR027C, strain rpn1, hits give low values 1.01 | locus YHR030C, strain SLT2, hits give low values 0.998 and 0.962 | locus YHR079C, strain IRE1 (second series), hits give low values 0.985 | locus YHR079C, strain IRE1, hits give low values 0.949 | locus YHR094C, strain hxt1, hits give low values 0.986 | locus YHR129C, strain ARP1, hits give low values 0.984 | locus YHR142W, strain chs7, hits give low values 1.01 | locus YHR200W, strain rpn10, hits give low values 1 | locus YIL066C, strain RNR3, hits give low values 0.995 | locus YIL073C, strain SPO22, hits give low values 0.874 | locus YIL125W, strain kgd1, hits give low values 0.956 | locus YIR030C, strain dcg1, hits give low values 0.998 | locus YJL092W, strain hpr5, hits give low values 1.02 | locus YJL095W, strain BCK1 (second series), hits give low values 1.01 | locus YJL095W, strain BCK1, hits give low values 0.972 and 0.992 | locus YJL115W, strain asf1, hits give low values 1.01 | locus YJL129C, strain trk1, hits give low values 1.03 | locus YJL134W, strain LCB3, hits give low values 0.993 | locus YJL154C, strain vps35, hits give low values 1.02 | locus YJL164C, strain tpk1, hits give low values 1 | locus YJL166W, strain qcr8, hits give low values 0.989 | locus YJL168C, strain set2, hits give low values 0.993 | locus YJL187C, strain SWE1 (second series), hits give low values 0.966 | locus YJR043C, strain POL32, hits give low values 0.982 | locus YJR066W, strain TOR1, hits give low values 0.962 | locus YJR075W, strain HOC1, hits give low values 0.985
